The campaign covered roughly 69,000 compounds. About 8,600 (12%) showed an effect of 50% or more. What follows is part of a selection rich in strong results, with near analogues and random picks from the rest.
The compounds below were run on Plasmodium berghei (assay: Screen against P. berghei liver stage (PbLuc), transformed with Luciferase, at 10uM). Settings: tested at 10 uM.
Type: functional, HepG2

Row | SMILES | INHIBITION [%]
1 | Cn1cnc2c1CCN(CC(O)c1ccc(S(C)(=O)=O)cc1)C2 (stereo not drawn) | 57.6
2 | CC1(C)CC(N(Cc2ccccc2)Cc2cccnc2)CC(C)(C)N1 | 65.4
3 | COCCO[C@H]1CCN(C(=O)c2ccsc2)[C@H]1Cc1cnn(C)c1 | -17.9
4 | Cc1ccsc1C(O)CNC(=O)Cc1ccc(S(=O)(=O)C(C)C)cc1 (stereo not drawn) | 25.3
5 | Cc1noc([C@H]2CC[C@@H]3[C@@H](CCN3S(C)(=O)=O)O2)n1 | 7.12
6 | CNCC[C@H]1CC(C)(C)Oc2ccc(C)cc21 | 53
7 | CC(C)(C)S(=O)(=O)CCNC1CSCCc2ccccc21 (stereo not drawn) | -56.6
8 | O=C(CC1CCCO1)N1CCCN(c2cccnn2)CC1 (stereo not drawn) | 7.12
9 | CN1CCN(CC2(O)CCN(C(=O)CCc3ccccc3F)C2)CC1 (stereo not drawn) | 16.705
10 | CC(=O)NCC[C@H]1CC(C)(C)Oc2ccccc21 | 18.9
11 | CCCc1noc(CN2CCN(CCO)CC2)n1 | 9.015
12 | CCc1ccc(C(=O)NC[C@H]2CCCN2C(=O)c2ccc(CC)o2)o1 | -3.68
13 | CCS(=O)(=O)CC(=O)NC1CCc2nccn2C1 (stereo not drawn) | 36.3
14 | COc1ncc(NCc2ccc(Cl)c(Cl)c2)cc1C(N)=O | 71.8
15 | Cc1c[nH]nc1C1CCN(C(=O)C2CCOCC2)C1 (stereo not drawn) | 3.48
16 | CCCNC(=O)c1cccc(CNCc2csc(C(C)(C)C)n2)c1 | 77.4
17 | COc1ccc(-c2csc3c2c(N)nc(=O)n3CCCN(C)C)cc1 | 60.1
18 | CCCS(=O)(=O)N1CCCC(c2nc(-c3ccccc3)c[nH]2)C1 (stereo not drawn) | 44.4
19 | CC(C)(C)c1ncc(C(=O)NCCNc2ncccn2)s1 | -39.3
20 | Cc1cc(S(=O)(=O)NCC(C)(O)CN(C)C)c(F)cc1F (stereo not drawn) | 36.5
21 | COc1cc(CN2CCN(c3cccc(OC)c3)C(=O)C2)cc(OC)c1 | 58.5
22 | CC(=O)N1CCN(C(=O)CN2CCCC2Cn2nc(C)cc2C)CC1 (stereo not drawn) | -14.6
23 | CC(NCc1ccc(OCc2nccn2C)cc1)c1cccnc1 (stereo not drawn) | -63.6

Row | SMILES | INHIBITION [%]
24 | CC(=O)c1c(F)cccc1NCC(O)c1ccc(F)c(F)c1 (stereo not drawn) | 15.7
25 | CCc1nn(C)c(Cl)c1CN1CCN(c2ccc(C(N)=O)cn2)CC1 | 40.7
26 | CC(C)SCc1cccc(NC(=O)NC(C)c2nc[nH]n2)c1 (stereo not drawn) | 5.33
27 | Cn1cc(CN2CCCC3(CCN(C(=O)c4ccccn4)C3)C2)cn1 (stereo not drawn) | 11.3
28 | Cc1ncsc1C(=O)N(C)Cc1cccnc1 | -4.865
29 | Cc1nc(CN2CCN(C(C)c3nc(C4CC4)no3)CC2)no1 (stereo not drawn) | -21.9
30 | Cc1nnc(N2C[C@H](OCCCn3cccn3)[C@H]3OCCC[C@H]32)s1 | 43.9
31 | O=C(NCCN1CCOCC1)C1=NOC2(CCN(Cc3nccs3)C2)C1 (stereo not drawn) | 41.6
32 | Nc1nccc(C2CCN(CCO)C2)n1 (stereo not drawn) | 15.5
33 | CN(C)S(=O)(=O)N1CCCC(c2cccc(Cc3ccc(F)cc3)n2)C1 (stereo not drawn) | 96
34 | Cc1c(CS(C)(=O)=O)cccc1NCCCC1CCCC1 | 74.8
35 | O=C(N1CCCC(n2cncn2)C1)C1(c2ccccc2F)CCCC1 (stereo not drawn) | 22.3
36 | CC(=O)N1N=C(COc2ccc3c(c2)OCO3)OC1c1cccc(Cl)c1 (stereo not drawn) | 61.5
37 | Cc1cnc(N2C(=O)CSC2c2ccc(F)cc2)s1 (stereo not drawn) | 44.8
38 | COc1ccc(CNc2ncnc3c2NC(=O)CN3)cc1 | 45.8
39 | O=C(NCC(F)(F)F)NC1CCCc2c1cnn2CCO (stereo not drawn) | 37.1
40 | CN1Cc2ccccc2N(CC(O)C(F)(F)F)CCC1=O (stereo not drawn) | 18.4
41 | Cn1cc(-c2c(C#N)c(N)nc3c2CCc2[nH]ccc2-3)cc1C#N | 50
42 | CSc1ccc(S(=O)(=O)N2CCCCC2CCNC(C)=O)cc1 (stereo not drawn) | 11.8
43 | CC1CCN(C(=O)c2cccc(CN3CCOCC3)c2)CC1 | 8.41
44 | COc1ccc(NC(=O)CCC(C)C)c(N2CCN(C(C)=O)CC2)n1 | 68.8
45 | CCOCc1cnc2n1CCN(C(=O)Cc1ccco1)C2C (stereo not drawn) | 10.5
46 | O=C(COCc1ccccc1)N1CCCC(OCc2cccnc2)C1 (stereo not drawn) | 0.348

Row | SMILES | INHIBITION [%]
47 | CN(C)CCN1C(=O)CC[C@@H]2[C@H]1CCN2C(=O)c1ccc(C#N)cc1 | 70.4
48 | CC(C1CC1)N(C)C(=O)CCn1cccn1 (stereo not drawn) | 49
49 | CNC(=O)NCC(CO)Cc1ccccc1OC(F)(F)F (stereo not drawn) | 16
50 | CC(=O)Nc1ccc2nc(CN(C)Cc3snnc3C)ccc2c1 | 11.4
51 | O=C(CCN1CCOCC1)Nc1cccc(CNCc2cccs2)c1 | 49.2
52 | C[C@@H]1CN(Cc2nc(C(N)=O)no2)CC[C@@]1(O)C1CC1 | 6.26
53 | CSc1ncc(C(=O)N2C[C@@H]3CC[C@H]2CN(Cc2ccccc2)C3)cn1 | -9.76
54 | CCN(Cc1c(C)nn(CC)c1C)S(=O)(=O)c1cnn(C)c1 | 11.8
55 | c1cnnc(-c2noc(CCN3CCCO3)n2)c1 | -8.51
56 | O=C(NCC1(COc2cnccn2)C[C@@H](O)[C@@H](O)C1)C1CC1 (stereo partly drawn) | 18.2
57 | CO[C@H]1CC[C@H]2[C@H]1OCCN2C(=O)c1nn(C)c2ccccc12 | 47.4
58 | COCCn1c2c(ccc1=O)CCN(C(=O)NC1CC1)CC2 | -3.26
59 | COc1ccc(N2CCN(Cc3nc(CSC)no3)CC2=O)cc1 | -42.9
60 | CC(C)(C)SCC(=O)NC(C)(C(N)=O)c1cccc(Cl)c1 (stereo not drawn) | -19.5
61 | CC(C)c1cc(CN(C)C(=O)CN2CCC(C(N)=O)CC2)no1 | 12.7
62 | CCN(Cc1ccncc1)C(=O)C(C)n1ccnc1C(C)C (stereo not drawn) | 10.3
63 | O=C(COCCOc1ccccc1)NC1CCN(C(=O)C2CC2)CC1 | 29.9
64 | CCN1CCC2(CC1)CC(Nc1ncccn1)CO2 (stereo not drawn) | 45.7
65 | CN(C)c1cc(C(=O)N2CCCCC2)ccn1 | 2.7
66 | O=C(NCCNC1CCN(c2nccs2)CC1)c1cccs1 | 55.1
67 | O=C(CCNc1ncccn1)N1CCC(Nc2cccnn2)CC1 | 0.411
68 | CC(=O)N1CCC(NC(=O)N(C)Cc2c(C)noc2C)CC1 | -35.61
